Laboratory results taken from PubChem BioAssay (NCI).
This is part of a sample that, as a whole, favours compounds with a hit. Of some 83,000 tested, about 20% had one in any assay.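 Cells were grown in 96-well plates and exposed to the test compound at a single concentration for 48 hours; results are reported as percent growth, with values below 10 considered active.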 Values without a mark were called inactive. Calls of active or inactive are those of the source.

Experiments:
Assay in all cases: NCI-60 one-dose screen, 48 h (100 = growth as untreated, 0 = no growth, -100 = all killed)
Details in all cases: 10 µM unless noted
[1] = tested on: HCT-15 colon
[2] = tested on: HT29 colon
[3] = tested on: SNB-75 CNS
[4] = tested on: SNB-19 CNS
[5] = tested on: U251 CNS
[6] = tested on: PC-3 prostate
[7] = tested on: SK-MEL-5 melanoma
[8] = tested on: UACC-62 melanoma
[9] = tested on: LOX IMVI melanoma
[10] = tested on: SK-MEL-28 melanoma
[11] = tested on: SK-MEL-2 melanoma
[12] = tested on: EKVX NSCLC
[13] = tested on: SN12C renal
[14] = tested on: UO-31 renal
[15] = tested on: TK-10 renal
[16] = tested on: ACHN renal
[17] = tested on: CAKI-1 renal
[18] = tested on: A498 renal
[19] = tested on: CCRF-CEM leukemia
[20] = tested on: MOLT-4 leukemia

SMILES | growth [1] | growth [2] | growth [3] | growth [4] | growth [5] | growth [6] | growth [7] | growth [8] | growth [9] | growth [10] | growth [11] | growth [12] | growth [13] | growth [14] | growth [15] | growth [16] | growth [17] | growth [18] | growth [19] | growth [20]
O=C(CN1CCN(c2cc(=O)n(-c3ccccc3)c3ccccc23)CC1)Nc1ccc(F)cc1 | 69.2% | 81% | 77.2% | 77.3% | 80.2% | 64.6% | 16.9% | 55.3% | 67.4% | 86.2% | 87.9% | 48.7% | 77.7% | 40.6% | 73.1% | 65.4% | 63.7% | 53.6% | 70% | 44.4%
Nc1nc(N)c2c(n1)NC(c1ccc(C(F)(F)F)cc1)CC(c1ccc(Nc3nc(NCCO)nc(N4CCOCC4)n3)cc1)=N2 (stereo not given) | 37.2% | 50.4% | 66% | 84% | 45.6% | 49.2% | 64.6% | 82.2% | 49.7% | 81.7% | 80.6% | 85.5% | 78.2% | 80.4% | 97.5% | 88.3% | 79.7% | 72.6% | 35.1% | 23.8%
CCn1c(SCC(=O)Nc2cccc(C(=O)/C=C/c3ccccc3Cl)c2)nc2ccccc2c1=O | 55.2% | 67.1% | 89.5% | 82.3% | 73.4% | 75.4% | 93.5% | 79.9% | 27.6% | 98.3% | 110% | 85.8% | 88.4% | 68% | 125% | 97% | 84.6% | 94% | 77.8% | 93.2%
O=C(CNc1nc(-c2cccc([N+](=O)[O-])c2)cs1)Nc1cccc(Cl)c1 | 98.4% | 116% | 101% | 99.5% | 106% | 98.5% | 103% | 92.7% | 115% | 104% | 107% | 89.2% | 99.4% | 80.5% | 149% | 101% | 106% | 93% | 103% | 101%
CS(=O)(=O)Nc1cc(-c2ccc3ncc(C#N)c(Nc4cccc(Cl)c4F)c3c2)cnc1Cl | 8.27% (active) | 2.88% (active) | 47.9% | 5.43% (active) | -8.19% (active) | -16.3% (active) | -89.9% (active) | -32% (active) | -62.2% (active) | 2.61% (active) | -71.3% (active) | -5.3% (active) | 16.1% | -16.1% (active) | -31% (active) | 12.7% | -5.21% (active) | -50.9% (active) | 2.5% (active) | -11.1% (active)
CC1(C)CC[C@]2(CN)CC[C@]3(C)C(=CC[C@@H]4[C@@]5(C)CCCNC(C)(C)[C@@H]5CC[C@]43C)[C@H]2C1 | 71.7% | 40.7% | 99.1% | 101% | 89.4% | 87.6% | 98.8% | 105% | 81.9% | 103% | 108% | 96% | 99.5% | 89% | 111% | 109% | 93.2% | 98% | 79.4% | 82.8%
CCCn1cnc2c(c1=N)C(c1ccc(Cl)cc1)c1sc3c(C)cccc3c1O2 (stereo not given) | 13% | 5.11% (active) | 26.7% | 26.5% | 19.4% | 6.9% (active) | 28.7% | 5.02% (active) | 19.6% | 60.9% | 33.5% | 42.7% | 17.9% | 32.2% | 93.3% | 29.1% | 29.8% | -13.1% (active) | 3.96% (active) | 15.5%
COc1ccc(-c2nc3cccc(O)c3c(=O)n2Cc2ccccc2)cc1COc1ccc(NC(C)=O)cc1 | 12.5% [3 µM] | 55.9% [3 µM] | 44.8% [3 µM] | 42% [3 µM] | 30% [3 µM] | 36.5% [3 µM] | 29.4% [3 µM] | 37.3% [3 µM] | 2.67% [3 µM] (active) | 55.4% [3 µM] | 86.8% [3 µM] | 79.5% [3 µM] | 62.3% [3 µM] | 74.2% [3 µM] | 69.4% [3 µM] | 36.2% [3 µM] | 57% [3 µM] | 70.5% [3 µM] | 41.6% [3 µM] | 15.4% [3 µM]
c1n[nH]cc1-c1nc2ccc3[nH]ncc3c2c2c1CCCC2 | 12.7% | 24% | 7.62% (active) | 23.1% | 30.1% | 23.1% | 16.1% | -0.281% (active) | 18.8% | 18.3% | -20.7% (active) | 42.1% | 15.1% | 11.9% | 15.1% | 10.8% | 0.509% (active) | -14.2% (active) | 28.1% | 24.6%
O=C(CSc1nnc(-c2ccc(Cl)cc2)n1-c1ccccc1)Nc1ccc(Br)cc1 | 67% | 21.3% | -33.7% (active) | 35% | -51.8% (active) | 13.5% | 31.2% | 20.2% | -54.5% (active) | 33.4% | 80.9% | 24.9% | -42.9% (active) | -19.4% (active) | -55.7% (active) | -81.9% (active) | -53.6% (active) | -60.8% (active) | 41% | 61.1%
COc1cc(-c2ccc3ncnc(NCc4ccccc4)c3c2)cnc1OC | 68.2% | 64.5% | -17.8% (active) | 74.4% | 81.7% | 31.7% | 70.8% | 47.1% | 41.2% | 63.2% | 76.5% | 6.53% (active) | 27.2% | 17.7% | -11.7% (active) | 19.9% | 6.95% (active) | -48.8% (active) | 54.8% | 32.1%
CS(=O)(=O)Nc1cc(-c2ccc3ncc(C#N)c(NCc4ccccc4F)c3c2)cnc1Cl | 8.34% (active) | 11% | 26.3% | 12.8% | 11.5% | 6.54% (active) | -93.6% (active) | -20.7% (active) | -41.9% (active) | 5.71% (active) | -52.3% (active) | 0.584% (active) | 16.8% | 4.65% (active) | -11.1% (active) | 10.9% | -8.09% (active) | -42.9% (active) | 13.3% | -15.8% (active)
COc1c(N2CC3CCCNC3C2)c(F)cc2c(=O)c(C(=O)N/N=C/c3ccccc3)cn(C3CC3)c12 (stereo not given) | 76.3% | 72.6% | 88.7% | 101% | 94.7% | 86.9% | 87.8% | 105% | 83.7% | 94.3% | 111% | 94.7% | 91.5% | 86.4% | 99.5% | 105% | 91.9% | 74.9% | 78.2% | 79.3%
O=S(=O)(NCCCNc1nccc(-c2[nH]c(-c3ccccc3)nc2-c2ccc(Cl)c(O)c2)n1)c1ccc(Br)cc1 | 13.9% | 39.7% | 73.6% | 49% | 30.7% | 27.1% | 0.46% (active) | 13.2% | 21.6% | 17.3% | -22.4% (active) | 44.2% | 37.5% | 36.8% | 66.6% | 24.2% | 33.6% | 65.4% | 21.5% | 22.8%
C[C@@H](Nc1c(C#N)cnc2ccc(-c3cnc(Cl)c(NS(C)(=O)=O)c3)cc12)c1ccccc1 | 10.2% | 11.6% | -30% (active) | 15.7% | 15.2% | 5.67% (active) | -82.8% (active) | -12% (active) | -24.6% (active) | 5.72% (active) | -29.4% (active) | -9.44% (active) | 9.48% (active) | 4.15% (active) | -17.9% (active) | 8.09% (active) | -18.4% (active) | -49.8% (active) | 2.97% (active) | -35.6% (active)
